Several values for one entry are separate records, joined by “and”; a condition that tells them apart may be missing. Identical values can stand only once. Screen size: about 280,000 compounds; about 820 (0.29%) were called active. Not shown: some 1% with an inconclusive outcome. Calls follow the shape of the dose curve; as a rule, active = well fitted curve in either direction with a large enough effect; inconclusive = small, poorly fitted or top-dose-only effect; inactive = flat fitted curve, though single readings scatter. What follows is part of a selection rich in actives, with near analogues and random picks from the rest. Where a call stands in place of a potency, no number is given. The source holds several records for some structures; these can differ, active in one and inactive in another.
assay: Total Fluorescence Counterscreen for Inhibitors of the Interaction of Thyroid Hormone Receptor and Steroid Receptor Coregulator 2; settings: TRb/SRC2 Texas Red total fluorescence interference; series mostly up to 106 µM
Description: NIH Molecular Libraries Probe Production Network [MLPCN]
NIH Chemical Genomics Center [NCGC]
Assay Provider: R. Kip Guy, St. Jude Children's Research Hospital
Thyroid receptor (TR) regulates many homeostatic processes including basal metabolism, cardiovascular function, body weight, and lipid trafficking. TR modulators are potential therapeutics for obesity and hyperlipidemias but current thyroid analogs have undesirable side effects, particularly cardiac stimulation. To identify inhibitors that specifically prevent the interaction of TR with the steroid receptor […] 2 (SRC2), a fluorescence polarization assay was screened. This assay detects interaction of the ligand-binding domain of human TRb with a Texas Red labeled SRC2 peptide, corresponding to a 20 amino acid region of the nuclear receptor interaction domain (Arnold et al., 2006). Total fluorescence (555 nm excitation and 632 nm emission) was measured to identify potential fluorescent and light absorbing compounds. Such compounds may be artifacts that interfere with the fluorescence polarization assay.
Arnold, L. A.; Estebanez-Perpina, E.; Togashi, M.; Shelat, A.; Ocasio, C. A.; McReynolds, A. C.; Nguyen, P.; Baxter, J. D.; Fletterick, R. J.; Webb, P.; Guy, R. K. A high-throughput screening method to identify small molecule inhibitors of thyroid hormone receptor coactivator binding. Sci STKE 2006, p 13.
NCGC Assay Protocol Summary:
For screening, 5 uL/well 0.6 uM TRb and 20 nM SRC2 Texas Red in protein buffer (20mM Tris hydrochloride, 100mM NaCl, 10% glycerol, 1mM EDTA, 0.01% NP-40, 1mM DTT, 1uM T3 and 5% DMSO) was dispensed into black solid 1536-well plates (Grenier) using a solenoid-based dispenser. Following transfer of 23 nL compound or DMSO vehicle by a pin tool, the plates were centrifuged 15 s at 1000 RPM and incubated 5 hr at ambient temperature. The plates were read by an Envision (Perkin Elmer) to detect fluorescence polarization of SRC2 Texas Red (555 nm excitation and 632 nm emission). Data were normalized to unbound (all components except TRb) and bound SRC2 Texas Red controls. Total fluorescence (TF) was calculated as follows: TF = S + 2P where S and P are fluorescence readings in the parallel and perpendicular channels, respectively.
Keywords: NIH Roadmap, MLPCN, MLI, MLSMR, qHTS, NCGC, qHTS, thyroid hormone receptor, steroid receptor coactivator, fluorescence polarization
Potency is read from the fitted curve at half-maximal effect; tags tell the direction and shape of the fitted curve or compound fluorescence and quenching.

Structure (SMILES) | Potency
Cc1[nH]c2ccccc2c1C(c1ccccc1)c1cccs1 (stereo not drawn) | inactive
CCC(=O)Nc1cccc(C(=O)OCc2cc(=O)n3nc(CC)sc3n2)c1 | inactive
COC(=O)c1sc(=S)n(-c2ccccc2)c1N | inactive
Cn1nnnc1SCCCNCc1ccc(Cl)cc1 | inactive
O=C(NCC(c1ccc(Cl)cc1)N1CCOCC1)c1ccccc1F (stereo not drawn) | inactive
Cc1ccc(-n2c(SCC(=O)c3ccccc3)nc3c([nH]c4ccccc43)c2=O)cc1 | inactive
Cc1nc2nc(SCC(=O)NC3CCC(C)CC3)nn2c(C)c1Cc1ccccc1Cl (stereo not drawn) | inactive
COCCCNC(=O)c1c(NC(=O)c2cc(=O)c3cc(C)c(C)cc3o2)sc2c1CCCC2 | inactive
COc1ccc(-c2c(C)nn3c(N4CCC(C(=O)NCCC(C)C)CC4)cc(C)nc23)cc1OC | inactive
COc1ccc(-c2nnc(SCC(=O)Nc3ccc(C(C)C)cc3)nc2-c2ccc(OC)c(OC)c2)cc1OC | inactive
Cn1c(C(=O)Nc2cccc(C(F)(F)F)c2)cc2c(=O)n3ccccc3nc21 | 44.7 µM [quencher] (active)
CCOc1ccc2nc(N3CCCC(C(=O)Nc4cc(C)ccc4C)C3)sc2c1 (stereo not drawn) | 20 µM [quencher] (active)
CC(C)CCCCCOC(=O)CS | inactive
CN(C)S(=O)(=O)c1cccc(NC(=S)NCc2ccc3c(c2)OCO3)c1 | inactive
O=C(Nc1ccc2c(c1)OCCO2)c1ccc(Cl)c(S(=O)(=O)N2CCCCC2)c1 | inactive
Cc1ccc(S(=O)(=O)N2CCCc3cc(NS(=O)(=O)c4cc(C)ccc4C)ccc32)cc1 | inactive
CC(Nc1ccc(-c2nc(-c3ccco3)no2)cc1[N+](=O)[O-])c1ccccc1 (stereo not drawn) | inactive
COc1ccc(OC)c(NC(=O)CSC2=Nc3ccccc3C3=NC(CC(=O)NCc4ccc(F)cc4)C(=O)N23)c1 (stereo not drawn) | inactive
Cc1ccc(C)c(Oc2c(C(F)(F)F)oc3c(CN4CCN(C)CC4)c(O)ccc3c2=O)c1 | inactive
CC(C)Sc1oc(-c2cccs2)nc1S(=O)(=O)c1ccc(Cl)cc1 | inactive
Oc1c(Cl)cc(Cl)c(Cl)c1Cc1c(O)c(Cl)cc(Cl)c1Cl | inactive and 44.7 µM [quencher] (active)
O=C(COc1ccc(Cl)cc1)Nc1ccccc1OCc1cc(=O)n2ccccc2n1 | inactive
CC(C)CC(=O)NCC(c1ccc2c(c1)OCO2)N1CCN(c2ccc(F)cc2)CC1 (stereo not drawn) | inactive
Cc1ccc(/C=N/NC(=S)Nc2cccc(S(=O)(=O)N(C)C)c2)o1 | inactive

Structure (SMILES) | Potency
O=S(=O)(c1cccs1)N1CCN(Cc2ccccc2)CC1 | inactive
CCOc1cc(NC(=O)c2ccco2)c(OCC)cc1NC(=O)COc1ccccc1 | inactive
CCOC(=O)c1ccc(CSc2nnc3cc(C)c4ccccc4n23)cc1 | 1.41 µM [quencher] (active)
O=C(Nc1ccc(OC(F)(F)F)cc1)c1cc2c(=O)n3ccccc3nc2s1 | inactive
COc1ccc(CCNC(=O)CCCCn2c(=O)c3ccccc3n(Cc3ccccc3C)c2=O)cc1OC | inactive
COc1ccc(OC)c(NC(=O)CSC2=Nc3ccccc3C3=NC(CC(=O)NCCc4ccccc4)C(=O)N23)c1 (stereo not drawn) | inactive
CCCSc1ncc(Cl)c(C(=O)Nc2sc3c(c2C(=O)NCCOC)CCCC3)n1 | 0.1 µM [quencher] (active)
CCOCCCNC(=O)c1c(NC(=O)Cc2coc3c(C)c(C)ccc23)sc2c1CCC2 | inactive
COc1cccc(CNC(=O)Cc2csc3nc(-c4ccccc4)cn23)c1 | inactive
CCCCNC(=O)c1ccc2c(c1)NC(=O)C(C(C)C)N2 (stereo not drawn) | 0.0562 µM [quencher] (active)
O=C(CC1N=C2c3ccccc3N=C(SCc3cccc(Cl)c3)N2C1=O)NCc1ccc2c(c1)OCO2 (stereo not drawn) | inactive
CCn1cc2nc(SCc3cccc(F)c3)n(CCc3ccccc3)c(=O)c2n1 | inactive
CCN(c1ccc(Cl)cc1)S(=O)(=O)c1nnc(NC(=O)c2ccco2)s1 | inactive
Cc1ccc(S(=O)(=O)N(Cc2nc(-c3ccc(Cl)cc3)no2)C2CCCCC2)cc1 | inactive
CC(C)CC(=O)Nc1nnc(S(=O)(=O)N(C)c2ccc(Cl)cc2)s1 | inactive
CCc1ccccc1NC(=O)CSc1nc(C)c(C(=O)Nc2ccccc2)c(-c2ccc(Cl)cc2)c1C#N | inactive
CCCNC(=O)C(CC)n1nc(CC)n2c(cc3oc(C)cc32)c1=O (stereo not drawn) | 22.4 µM [quencher] (active)
CCOc1cccc(C(=O)Nc2nnc(S(=O)(=O)N(C)c3ccc(C)cc3)s2)c1 | inactive
CN(C)c1ccc(N/C=C/C(=O)C(F)(F)F)cc1 | 44.7 µM [fluorescent] (active)
Cc1ccccc1C(=O)N(Cc1ccc(N(C)C)cc1)CC1CCCO1 (stereo not drawn) | inactive
CCCCn1cc(S(=O)(=O)c2ccc(OCC)cc2)c(=O)c2cc(OC)c(OC)cc21 | inactive
N#C/C(=C/c1ccc(N2CCCCC2)o1)C(=O)NCCc1c[nH]c2ccccc12 | inactive
COc1cc(NC(=O)c2cc(C3CC3)nc3c2c(C)nn3-c2ccccc2)cc(OC)c1 | inactive
COc1cc(OC)c(-n2cc(-c3ccc(Cl)cc3)[nH]c2=O)cc1Cl | 126 µM [quencher] (active)

Reference: PubChem BioAssay AID1479 (National Center for Advancing Translational Sciences (NCATS), 2009)
